Measurements reported in ChEMBL document CHEMBL1157539, “Thousands of chemical starting points for antimalarial lead identification” (Nature, 2010).

Assays:
Format in all cases: functional
Plasmodium falciparum [1] = experiment: GSK_TCMDC: Inhibition of Plasmodium falciparum 3D7 in whole red blood cells, using parasite LDH activity as an index of growth. Test compounds present at 2uM
Plasmodium falciparum [2] = experiment: GSK_TCMDC: Inhibition of Plasmodium falciparum Dd2 in whole red blood cells, using parasite LDH activity as an index of growth. Test compounds present at 2uM
HepG2 = experiment: GSK_TCMDC: Percent inhibition of human HepG2 cell line. Test compounds present at 10uM.

| SMILES | Inhibition (Plasmodium falciparum [1]) [%] | Inhibition (Plasmodium falciparum [2]) [%] | Inhibition (HepG2) [%] |
| --- | --- | --- | --- |
| O=C(N[C@H]1CCN(Cc2ccc(OCCN3CCNCC3)c(Cl)c2)C1)c1ccc(Cl)c(Cl)c1.O=C(O)C(F)(F)F | 100 | 5 | 50 |
| CO/C(=C\C=C\c1cc2cc(Cl)c(Cl)cc2[nH]1)C(=O)NCCCN1CCN(C2CCCCC2)CC1 | 99 | 97 | 60 |
| CC1CCC2(CC1)NC(N)=NC(=N)N2OCCCCCCCCO (stereo not given) | 96 | 87 | 2 |
| COc1cc(C(=O)NC2CC(C)(C)N(C)C(C)(C)C2)ccc1-c1cc2cc(Cl)c(Cl)cc2[nH]1 | 89 | 36 | 65 |
| Cc1cc(N(C)CCN(C)C)nc(Nc2ccc(Cl)cc2)n1 | 92 | 14 | 0 |
| CCCNC(=O)c1cncc(-c2ccc(CNC(CC)c3ccccc3)cc2)c1.O=C(O)C(F)(F)F (stereo not given) | 92 | 1 | 20 |
| Cl.FC(F)(F)c1cc(Nc2ccc(Oc3ccccc3)cc2)c2cc(-c3ccncc3)ccc2n1 | 100 | 70 | 0 |
| Cc1[nH]c(C)c(-c2ccc(CCc3ccc(N)cc3)cc2)c(=O)c1Cl | 97 | 97 | 2 |
| NC1CCCN(Cc2cccc(-c3ccc(-c4nc5cc(C(F)(F)F)ccc5[nH]4)cc3)c2)C1.O=C(O)C(F)(F)F (stereo not given) | 99 | 96 | 47 |
| Cc1cc(Nc2cc(Cl)cc(Cl)c2)nc(N)n1 | 94 | 28 | 0 |
| CCC(C)NC(=O)Nc1cccc(-c2cccc(-c3nc4cccc(C)c4[nH]3)c2)c1 (stereo not given) | 100 | 27 | 3 |
| FC(F)(F)c1ccc2c(C=Cc3ccncc3)c[nH]c2c1 | 98 | 76 | 0 |
| COc1ccc2ncc(F)c(NC(=O)C3CCC(NCc4cc5cc(F)cc(F)c5[nH]4)CC3)c2n1.Cl (stereo not given) | 95 | 15 | 18 |
| CCCCCCn1c(Sc2ccc(C#N)c([N+](=O)[O-])c2)nnc1-c1ccc(Cl)cc1 | 93 | 48 | 23 |
| COCCNCc1ccc(-c2ccc3c(Nc4ccc(F)cc4Cl)ccnc3c2)o1 | 100 | 100 | 22 |
| CCCC(C)Nc1nc(C)cc(N[C@@H](Cc2ccccc2)C(=O)Nc2ccccc2)n1.O=C(O)C(F)(F)F (stereo not given in full) | 100 | 67 | 50 |
| CO/C(=C\C=C\c1cc2cc(Cl)c(Cl)cc2[nH]1)C(=O)NCCCN1CCN(Cc2ccccc2)CC1 | 94 | 65 | 45 |
| COc1cc(NC(=O)c2cccs2)c(OC)cc1NC(=O)Nc1cccc(Cl)c1 | 83 | 10 | 5 |
| COc1ccc(S(=O)(=O)NC2CCN(CCCOc3ccnc4cc(Cl)ccc34)C2)cc1OC (stereo not given) | 91 | 56 | 8 |
| O=C(/C=C/c1ccc(Cl)cc1)NCCCCCN1CCC(C(=O)Nc2ccc(Cl)c(Cl)c2)CC1 | 100 | 0 | 47 |

| SMILES | Inhibition (Plasmodium falciparum [1]) [%] | Inhibition (Plasmodium falciparum [2]) [%] | Inhibition (HepG2) [%] |
| --- | --- | --- | --- |
| COCCn1c(C)nc2ccccc2c1=O | 89 | 67 | 0 |
| O=C(Nc1cc(F)cc(F)c1)N[C@H]1CCN(CCCCCNC(=O)C2CC2c2ccc(Cl)c(Cl)c2)C1 (stereo not given in full) | 88 | 0 | 24 |
| CN(c1ccc(C(=O)N[C@@H](CCC(=O)O)C(=O)O)cc1)S(=O)(=O)c1ccc2nc(N)[nH]c(=O)c2c1 | 97 | 3 | 16 |
| O=C(Nc1cccc(-c2cccc(-c3nc4ccccc4[nH]3)c2)c1)Nc1ccc2c(c1)OCO2 | 100 | 57 | 25 |
| Cc1ccc(Nc2nc(N/N=C/c3cc4c(cc3Br)OCO4)nc(Nc3ccc([N+](=O)[O-])cc3)n2)cc1C | 100 | 89 | 23 |
| Cc1cccc(OC(C)C(=O)Nc2cc(C(F)(F)F)ccc2N2CCOCC2)c1 (stereo not given) | 100 | 98 | 2 |
| O=C(Nc1ccc(I)cc1)Nc1ccc(Cn2ncc(N3CCCNCC3)c(Cl)c2=O)cc1.O=C(O)C(F)(F)F | 86 | 30 | 35 |
| O=C(Nc1ccc2c(c1)CCN2C1CCN(Cc2cccc(F)c2F)C1)c1ccco1 (stereo not given) | 87 | 90 | 0 |
| Cl.Ic1cc(Nc2ncnc3ccsc23)ccc1OCc1ccccc1 | 100 | 81 | 22 |
| Cc1[nH]c(C)c(-c2ccc(-c3ccc(OC(F)(F)F)cc3)nc2)c(=O)c1Cl | 95 | 95 | 11 |
| C=CCc1cc(Br)ccc1OCCCOc1c(N)nc(N)nc1N.Cl | 92 | 0 | 47 |
| Nc1nc(N)c2nc(C3CC=CCC3)c(N)nc2n1 (stereo not given) | 95 | 0 | 67 |
| O=C(O)C(F)(F)F.O=c1cc(N2CCNCC2)c(Cl)nn1Cc1ccc(NS(=O)(=O)c2ccc(Oc3ccccc3)cc2)cc1 | 100 | 0 | 3 |
| Fc1c(CNCC2CCN(CC3CCCCC3)CC2)cccc1C(F)(F)F.O=C(O)C(F)(F)F | 93 | 7 | 35 |
| O=C(NCCN1CCC(NC(=O)c2ccc(-c3ccccn3)s2)CC1)c1cccc(C(F)(F)F)c1.O=C(O)C(F)(F)F | 97 | 24 | 4 |
| COc1cc2c(cc1O)[C@@H]1[C@H](O)[C@@H](O)C=C3CCN(C2)[C@H]31 [PSEUDOLYCORINE] | 90 | 31 | 18 |
| COc1c(C2CCN(CCCCNC(=O)c3oc(-c4ccc(Cl)cc4)cc3CO)CC2)ccc2c1CCCC2 | 100 | 95 | 80 |
| N#Cc1cc(C(=O)c2cc(Cl)ccc2O)cn(-c2cc(Cl)cc(Cl)c2)c1=O | 93 | 32 | 34 |
| Cl.N=C(N)NN=Cc1ccc2ccc3ccccc3c2c1 | 100 | 89 | 34 |
| Cc1cccc(CNc2nc(C)cc(NCCC(=O)NCCOc3ccccc3)n2)c1.O=C(O)C(F)(F)F | 98 | 14 | 18 |

| SMILES | Inhibition (Plasmodium falciparum [1]) [%] | Inhibition (Plasmodium falciparum [2]) [%] | Inhibition (HepG2) [%] |
| --- | --- | --- | --- |
| CCC(=O)N[C@@H]1CN[C@@H](C#Cc2cc3c(Nc4ccc(OCc5cccc(F)c5)c(Cl)c4)ncnc3s2)C1 | 82 | 0 | 46 |
| CCCCCCCC1CC(CC(=O)Nc2ccnc3ccc(OC)cc23)CN1C(=O)OC(C)(C)C (stereo not given) | 100 | 34 | 1 |
| COc1cccc(C(=O)NCCc2cccc(Cl)c2)c1OCc1ccccc1 | 85 | 0 | 0 |
| COc1cccc(CN(C(=O)Nc2ccccc2F)[C@H]2C[C@H]3C(=O)Nc4cc(F)ccc4C(=O)N3C2)c1 | 93 | 75 | 0 |
| CCn1c(-c2nonc2N)nc2cnc(Oc3cccc(NC(=O)c4ccc(OCCN(C(C)C)C(C)C)cc4)c3)cc21 | 97 | 10 | 63 |
| CN(C)CCN(C)Cc1cccc(-c2ccc3c(Nc4cc(O)c(Cl)cc4F)ccnc3c2)c1 | 100 | 70 | 14 |
| Cc1sc(N2CCCCC2)nc1C(=O)Nc1ccc(F)cc1C(F)(F)F.O=C(O)C(F)(F)F | 86 | 35 | 0 |
| c1ccc(CSC2=NNC(c3ccccn3)S2)cc1 (stereo not given) | 80 | 65 | 6 |
| COC(=O)c1cccc(CNCc2ccc(-c3ccc(-c4nc5cccc(C)c5[nH]4)cc3)cc2)c1.O=C(O)C(F)(F)F | 100 | 86 | 17 |
| CC(=O)Nc1ccc(OCCCCN(Cc2ccccc2C(F)(F)F)c2ccc(C#N)c(C(F)(F)F)c2)c(Cl)c1 | 98 | 71 | 0 |
| COc1ccc2nccc(NCC3(O)CCC(NCc4ccc5c(n4)NC(=O)CS5)CC3)c2n1.Cl (stereo not given) | 100 | 23 | 16 |
| Nc1ccc(Oc2ccc(Cc3cnc(N)nc3N)cc2)cc1 | 86 | 5 | 10 |
| CCC(C)NS(=O)(=O)c1ccc2nc(Nc3ccc(C)c(Cl)c3)n([C@H](C)C(C)(C)C)c2c1 (stereo not given in full) | 98 | 100 | 8 |
| Cc1c(CNCCCNc2nc3ccccc3[nH]2)sc(C(F)F)c1Br.Cl | 100 | 5 | 9 |
| Cc1ccc(Cn2ncc(N3CCCNCC3)c(Cl)c2=O)cc1NC(=O)Nc1ccc(-c2ccccc2)cc1 | 100 | 38 | 55 |
| NC(=O)c1ccsc1NC(=O)CNC(c1ccc(F)cc1)c1cccs1 (stereo not given) | 92 | 71 | 31 |
| Cc1[nH]c(C)c(-c2ccc(-c3ccc(OC(F)(F)F)cc3)nc2)c(=O)c1Br | 97 | 97 | 26 |
| COc1ccc(Cc2nc3c(n2C(C)=O)SC(c2ccc(Cl)c(Cl)c2)=NN3C(C)=O)cc1 | 94 | 22 | 0 |
| COc1ccc2ncc(F)c(CCN3CCC(NCc4cc(F)c5c(c4)OCCO5)CC3)c2n1.Cl | 100 | 67 | 15 |
| Cc1cc(N)cc2nc(-c3ccc(N)cc3)[nH]c12 | 96 | 75 | 0 |
